DAX1 inh-1: blocks DAX1 repression of SF-1 activated StAR promoter. HEK293T StAR-luciferase reporter, SF-1/DAX-1 repression relief. inhibition, % at 6.8 µM. 370,000 compounds, 1.1% hits. AID 652010;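 active means inhibition above the mean over all tested compounds plus 3 SD, cut at about 3.6% in these data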;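 further: 0% = DAX-1 cells with DMSO and 100% = cells lacking DAX-1 with DMSO; higher inhibition means more luminescence from relief of DAX-1 repression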
DAX1 inh-2: inhibits human nuclear receptor DAX1; P51843; HEK293 Gal4-DAX1 luciferase reporter, luminescence; inhibition, % at 6.75 µM; 340,000 compounds, 0.99% hits; AID 504766;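 active means inhibition above the mean over all tested compounds plus 3 SD, cut at about 4.2% in these data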;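 further: 0% = DAX1-transfected cells with DMSO and 100% = empty-vector control cells with DMSO; inhibition shows as a rise in luminescence from relieved DAX1 repression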
Target sequence (P51843 207-470 limits assumed): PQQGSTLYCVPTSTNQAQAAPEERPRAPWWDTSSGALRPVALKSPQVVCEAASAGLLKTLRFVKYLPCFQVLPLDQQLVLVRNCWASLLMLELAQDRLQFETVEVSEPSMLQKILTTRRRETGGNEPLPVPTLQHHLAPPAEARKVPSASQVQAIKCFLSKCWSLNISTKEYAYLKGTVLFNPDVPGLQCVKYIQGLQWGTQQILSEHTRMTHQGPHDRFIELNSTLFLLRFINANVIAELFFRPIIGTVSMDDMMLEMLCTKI
hgDAF-12 ag: hgDAF-12 agonism, primary luciferase screen | 370,000 compounds, 1.8% hits | activation, % at 6.8 µM | HEK293 GAL4-hgDAF12 UAS-luciferase reporter, agonist luminescence; normalized to butyrate control;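 active means activation above a cutoff set at the mean of all screened compounds plus 3 SD, cut at about 10% in these data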;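 further: 0% = DMSO wells and 100% = sodium butyrate wells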
ssDAF12 agonist: activators of S. stercoralis DAF-12 nuclear receptor; activation, % at 6.8 µM; 370,000 compounds, 1% hits; HEK293 ssDAF-12/GRIP1 lit1-tk-luc reporter, luminescence; % of 3 µM dafachronic acid response;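 active means activation above the mean over all tested compounds plus 3 SD, cut at about 0.9% in these data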;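 further: 0% = DMSO-only wells and 100% = 3 µM delta7-dafachronic acid wells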
hcDAF12 agonist: activators of H. contortus DAF-12 nuclear receptor; HEK293 hcDAF-12 lit1-tk-luc reporter, luminescence; 0% DMSO, 100% Δ7-dafachronic acid; activation, % at 6.8 µM; 370,000 compounds, 1.4% hits;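 active means activation above the mean of all tested compounds plus 3 SD, cut at about 5.5% in these data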;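 further: 100% = response to 3 µM Δ7-dafachronic acid high control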
LXR ag: activates human LXR-beta, counter-screen for hcDAF-12 agonists | shares compounds with hcDAF12 agonist | HEK293 Gal4-LXR tk-luc reporter, luminescence, 24 h; normalized: DMSO 0%, positive control 100% | activation, % at 6.8 µM | 3,400 tested, under 10 active | AID 743027;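 active means mean percent activation of the reporter above a cutoff set as the average over tested compounds plus their standard deviation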
hcDAF12 conf: confirmation of H. contortus DAF-12 agonists | shares compounds with hcDAF12 agonist | HEK293 hcDAF-12 lit1-tk-luc reporter, luminescence; % of Δ7-dafachronic acid response | activation, % at 6.8 µM | 3,400 compounds, 61% hits | AID 743032;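 active means mean activation across triplicate tests above the threshold derived from the earlier primary screen, cut at about 5.5% in these data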;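 further: 0% = DMSO only wells and 100% = 3 µM Δ7-dafachronic acid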
hgDAF12 conf: confirmation of H. glycines DAF-12 agonists | AID 743050 | shares compounds with hgDAF-12 ag | HEK293 GAL4-hgDAF12 luciferase reporter, agonist mode; percent of butyrate response | activation, % at 6.8 µM | 3,300 compounds, 80% hits;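 active means mean activation over triplicate wells above the hit cutoff derived from the earlier primary screen, cut at about 11% in these data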;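 further: 0% = DMSO low control and 100% = 2 mM sodium butyrate high control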
LXRb DAF12 ctr: LXR-beta agonism as DAF-12 counter-screen; 3,300 tested, under 10 active; shares compounds with hgDAF-12 ag; HEK293 Gal4-LXR luciferase reporter, 24 h; activation, % at 6.8 µM;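 active means mean activation of the triplicate above a set limit carried over from the primary screen, none filed active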
* marks the source's active call; other numbers are inactive results; · = no result shown. This is a sample that favours compounds with a hit; in the whole collection about 4.1% have one here.

SMILES	DAX1 inh-1	DAX1 inh-2	hgDAF-12 ag	ssDAF12 agonist	hcDAF12 agonist	LXR ag	hcDAF12 conf	hgDAF12 conf	LXRb DAF12 ctr
Cc1ccc(C)c(CN2CCC(CNC(=O)Nc3ccc(Br)cc3F)CC2)c1	0	0	3	-1	-1	·	·	·	·
Cc1ccc(C(=O)OCc2nc3ccsc3c(=O)[nH]2)o1	1	0	1	0	1	·	·	·	·
Clc1ccccc1-c1nnc(-c2cccs2)o1	2	9.4*	20*	1.0*	11*	1	8.1*	24*	1
c1ccc(Nc2nc(-c3ccccc3)ns2)cc1	2	2	22*	2.0*	16*	2	9.5*	29*	1
CC1(c2ccc(NC(=O)c3ccccc3F)cc2)CC1(Cl)Cl (stereo not given)	3	4.3*	17*	1	9.6*	1	6.3*	16*	1
CCOC(=O)Cc1ccc2sc(-c3ccccc3)nc2c1	3	4	13*	0	4	·	·	14*	1
Cc1cccc(NC(=S)c2nc3ccccc3s2)c1	2	2	13*	2.1*	8.8*	1	9.9*	16*	1
Cc1cc(NC(=O)c2cc3cccc([N+](=O)[O-])c3[nH]2)ccc1F	2	9.7*	14*	0	7.7*	1	7.1*	13*	1
Nc1ccc(CCc2nc3ccccc3o2)cc1	4	1	13*	-1	2	·	·	13*	1
CC(=O)O[C@H]1CC[C@]2(C)C3CC[C@]4(C)[C@@H]([C@H](C)/C=C/[C@H](C)C(C)C)CC[C@H]4[C@@]34C=C[C@]2(C1)N(C(=O)c1ccccc1)O4 (stereo not given in full)	0	·	2	-1	-1	·	·	·	·
CC(=Nc1ccccc1)C1=C(O)C(Cc2ccc(O)cc2)NC1=O (stereo not given)	0	1	-1	-1	-1	·	·	·	·
O/N=C/CCn1c(=S)sc2ccccc21	1	1	1	-1	1	·	·	·	·
COc1ccc(C2CC(=O)C(c3ccc([N+](=O)[O-])cc3)=CN2Cc2ccccc2)cc1 (stereo not given)	-3	·	-2	-1	-2	·	·	·	·
CC(=Nc1cccc(C)c1)c1sc2ccccc2c1O	2	4	14*	4.0*	15*	1	13*	25*	1
Nc1c(C(=O)Nc2ccccc2)nnn1-c1ccc2c(c1)OCCO2	3	-1	14*	1.8*	8.8*	1	8.1*	16*	1
Cc1ccc(-c2csc(NC(=O)/C=C/c3ccco3)c2C(=O)O)cc1	3	1	14*	0	11*	1	6.0*	11*	1
Nc1nc(Nc2ccc(Cl)cc2)nc2ccccc12	2	-1	14*	2.5*	14*	2	12*	22*	1
c1ccc(Nc2scc(-c3ccccc3)[n+]2Cc2ccco2)cc1	3	5.1*	14*	0	7.3*	1	4	16*	1
O=[N+]([O-])c1cccc(C2Nc3cccc4cccc(c34)N2)c1	1	1	1	-1	-2	·	·	·	·
Cc1onc(-c2c(Cl)cccc2Cl)c1NC(=O)NN(C)C	0	3	3	-1	0	·	·	·	·
CN(C)/C=N/C1=C(C#N)C(c2cccs2)c2ccc3ccccc3c2O1 (stereo not given)	-2	1	24*	1.0*	9.4*	0	8.5*	14*	0
CN1CCN(NC(=O)c2cc(-c3cccc(Cl)c3)nc3ccccc23)CC1	2	0	0	-2	0	·	·	·	·
COc1ccccc1-n1cnc2cc(NCc3ccccn3)ccc21	-1	0	0	-2	-3	·	·	·	·
Cc1csc(NC(=O)c2cnc3ccccc3n2)n1	2	-1	16*	2.1*	15*	1	14*	18*	1
COc1ccc(-c2ccc3c(c2)c(Sc2ccccc2)c(-c2ccccc2)n3C)cc1	0	·	1	-1	1	·	·	·	·
SMILES	DAX1 inh-1	DAX1 inh-2	hgDAF-12 ag	ssDAF12 agonist	hcDAF12 agonist	LXR ag	hcDAF12 conf	hgDAF12 conf	LXRb DAF12 ctr
O=C(NCCc1c[nH]c2ccccc12)OCc1cn(Cc2ccccc2Cl)nn1	0	·	-2	0	-1	·	·	·	·
Cc1c(C(=O)Nc2ccc(Br)cc2)cnn1C	2	2	15*	2.3*	11*	1	6.1*	13*	0
COC(=O)c1ccc(N=NNc2cccc(Br)c2)cc1	3	0	15*	0	7.9*	1	7.1*	16*	0
COC(=O)[C@@H](Cc1c[nH]c2ccccc12)NC(=O)c1ccc2c(c1)OCO2	1	4	16*	3.2*	13*	1	7.9*	18*	1
COCC1CN(CCc2ccc(F)cc2)S(=O)(=O)c2c(OCCN3C(=O)[C@@H]4[C@H](C3=O)[C@@H]3C=C[C@H]4C3)cccc2O1 (stereo not given in full)	-4	·	-5	-2	-1	·	·	·	·
CCCCn1c(N)c(N(CCOC)C(=O)c2cc(C)oc2C)c(=O)[nH]c1=O	2	-5	1	-1	2	·	·	·	·
Nc1nc(-c2cc(-c3ccccc3)no2)cs1	2	4	18*	1	7.9*	1	5	21*	1
COc1cc(/C=N/N(C)c2ccccc2)ccc1O	3	3	17*	0	7.5*	2	8.2*	18*	1
COc1ccc(-c2csc(-n3cccn3)n2)cc1	2	4	14*	0	7.0*	1	5	18*	1
Cc1csc(NC(=O)c2ccc3ccccc3n2)n1	3	1	18*	4.1*	21*	2	16*	26*	1
c1ccc(OCc2nc3ccccc3s2)cc1	3	5.8*	14*	1.6*	8.6*	1	5.9*	18*	1
Clc1ccc(/C=N/Nc2ncnc3ccccc23)cc1Cl	3	12*	16*	1.1*	10*	1	7.0*	20*	1
CCn1c(=O)[nH]c2ccccc2c1=O	1	1	-3	-1	0	·	·	·	·
Brc1ccccc1/C=N/Nc1ccc2ccccc2n1	3	2	25*	2.5*	11*	2	13*	22*	1
COC(=O)c1cc2c(c3c4cc(C)ccc4n(S(=O)(=O)c4ccc(C)cc4)c13)C(=O)N(Cc1ccc(N(C)C)cc1)C2	2	·	0	-1	1	·	·	·	·
O=C(CNC(=O)c1ccco1)NCc1ccc2c(c1)OCO2	-1	0	1	-1	0	·	·	·	·
COc1ccc(CN2C(=O)[C@@](O)(c3cccn3C)c3cc(Br)ccc32)cc1	-2	·	-3	0	-3	·	·	·	·
